Reference: PubChem BioAssay AID1490 (National Center for Advancing Translational Sciences (NCATS), 2009)
Hit rate of the full screen: of about 310,000 compounds, about 11,000 (3.5%) were called active. Another 4% or so got no clear call; they are omitted. Shown is part of a subset that was picked to be rich in actives. Values without a mark were called inactive. Calls come from the whole dose curve; as a rule, active = well fitted inhibition curve with a large enough effect; inconclusive = small, poorly fitted or top-dose-only effect, or another doubt; inactive = no such curve, though single readings can be large or run the other way.

These molecules were tested against 4'-phosphopantetheinyl transferase ffp (Bacillus subtilis) (UniProt Q9F4F7) (assay: qHTS Assay for Inhibitors of Bacillus subtilis Sfp phosphopantetheinyl transferase (PPTase)). Details: Biochemical Sfp PPTase activity.
Procedure, shortened: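 Buffer: 50 mM Hepes-Na pH 7.6, 10 mM MgCl2, 0.01% Nonidet P-40, 0.01% BSA. Enzyme 15 nM, pre-exposed to compound 15 min; substrates then added and fluorescence change tracked over 30 min.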
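Note: the enzyme is Sfp with the accession as filed and its product quenches rhodamine fluorescence.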
Potency is the fitted concentration of half-maximal effect.
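Throughout, for largest response in the series, negative = inhibition: 0% = enzyme reaction without inhibitor and -100% = no enzyme wells.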

Row | Compound | Potency | largest response in the series, negative = inhibition [%]
1 | COc1ccc(-c2cc(=O)oc3cc(OC(C)C(=O)NCC4CCC(C(=O)O)CC4)ccc23)cc1 (stereo not given) |  | 18.5
2 | CCC1=Nc2cc(C(=O)NCCN3CCCC3)ccc2Sc2ccc(C)cc21 |  | -8.33
3 | Cc1ccc(NC(=O)CCC(=O)c2ccc(Br)cc2)cc1 |  | 11.8
4 | O=C(/C=C/c1ccc(Cl)cc1Cl)c1cccnc1 | 31.6 µM (active) | 
5 | O=C(CCN1c2ccccc2Sc2ccccc21)Nc1ccccc1 |  | -1.89
6 | O=C(Nc1ccc(S(=O)(=O)Nc2nccs2)cc1)c1cccc(S(=O)(=O)N2CCOCC2)c1 |  | 10
7 | CCC1OC(c2ccc([N+](=O)[O-])cc2)=Nc2ccccc21 (stereo not given) |  | -5.21
8 | O=C(CCCN1C(=O)/C(=C/c2ccco2)SC1=S)Nc1ccccc1 | 31.6 µM (active) | 
9 | COc1ccc(OC)c([C@H](O)CNC(=O)CN)c1 |  | 4.71
10 | c1ccc(-c2cc(-c3ccccc3)[nH]n2)cc1 |  | 4.07
11 | COc1ccc(NC(=S)Nc2ccc(S(N)(=O)=O)cc2)c(C)c1 | 50.1 µM (active) | 
12 | O=C1C(=O)N(CCCO)C(c2ccccc2)/C1=C(\O)c1ccc(Br)cc1 (stereo not given) |  | 6.17
13 | COc1ccc(CNC(=O)c2ccc3oc(C(C)C)nc3c2)cc1 |  | 2.49
14 | CCOC(=O)C1=C(CN2CCCCCC2)NC(=O)NC1c1cccc([N+](=O)[O-])c1 (stereo not given) | 89.1 µM (active) | 
15 | Cc1ccc(F)c(NC(=O)CCOc2ccccc2C)c1 |  | -1.65
16 | COCCNC(=O)c1ccc2c(c1)ncn2-c1ccc(C)c(Cl)c1 |  | 6.27
17 | Cc1ccc(N(Cc2ccccc2O)C(=O)c2ccccc2F)cc1 |  | 8.31
18 | Nc1nc2nc(Cl)[nH]c2c(=O)[nH]1 |  | -9.02
19 | c1ccc2cc3c(NCCN4CCOCC4)ccnc3cc2c1 |  | -20.1
20 | O=C(NNC(=S)Nc1ccc(Br)cc1Cl)c1ccco1 |  | 12.1
21 | Nc1c(Cl)cc(-c2csc(N3CCCC3c3nc4cc(Cl)c(Cl)cc4n3CCOCCO)n2)cc1Cl (stereo not given) |  | -23.5
22 | O=C(COc1ccc(S(=O)(=O)Nc2cccc(C(F)(F)F)c2)cc1)N1CCOCC1 |  | 9.23
23 | CCC(CC)c1nnc(NC(=O)c2nn(C)c(=O)c3ccccc23)s1 |  | 10.8
24 | COc1ccccc1N1CCN(S(=O)(=O)c2ccc3c(c2)NC(=O)CS3)CC1 |  | 7.23

Row | Compound | Potency | largest response in the series, negative = inhibition [%]
25 | COc1ccc(NC(=O)CSc2nnc(-c3cccs3)n2Cc2ccco2)cc1OC | 22.4 µM (active) | 
26 | COc1cc(OC)cc(C(=O)Nc2nnc(SCC(=O)NCC3CCCO3)s2)c1 (stereo not given) |  | -4.79
27 | CCC(C)NC(=O)c1ccccc1NC(=O)c1ccccc1N(C)S(C)(=O)=O (stereo not given) |  | 17.5
28 | CN(Cc1ccccc1)S(=O)(=O)c1nnc(NC(=O)c2ccccc2F)s1 |  | 16.4
29 | CC(C)(C)c1cc(=O)n2c(nc3ccccc32)[nH]1 |  | 30.5
30 | CCCCOc1ccc(C(C)(O)CCN2CCOCC2)cc1 (stereo not given) |  | 6.22
31 | Fc1ccc(Nc2nnns2)cc1 | 8.91 µM (active) | 
32 | COC(=O)c1cccc(-n2[nH]nnc2=S)c1 | 15.8 µM (active) | 
33 | Cc1ccccc1N1CC(C(=O)Nc2nnc(SCCC3OCCO3)s2)CC1=O (stereo not given) |  | -15.5
34 | Nc1nnnn1CC(=O)N/N=C/c1ccc(-c2cccc(Cl)c2)o1 | 25.1 µM (active) | 
35 | Cc1ccsc1-c1cc(C(=O)O)c2c(ccc3ccccc32)n1 |  | 5.93
36 | COc1cccc(N(C(=O)c2snc(C(N)=O)c2N)C(C(=O)NCC2CCCO2)c2c[nH]c3ccccc23)c1 (stereo not given) |  | -7.12
37 | O=C(Nc1cccc(-c2nc3ccccc3[nH]2)c1)c1ccc(C(=O)Nc2cccc(-c3nc4ccccc4[nH]3)c2)cc1 |  | -19.4
38 | CCC(C)(C)NC(=O)C(c1ccc(OC)cc1)N(C(=O)CCC(=O)Nc1cc(C)on1)c1ccc(OC)cc1OC (stereo not given) |  | 11.3
39 | CN(Cc1ccccc1)Cc1ccccc1F | 50.1 µM (active) | 
40 | CC(=O)c1cc(C#N)c(N2CCCCC2)nc1C |  | 10.1
41 | NS(=O)(=O)c1cccc(NC(=O)CSc2nc3ccccc3n2-c2ccccc2)c1 | 79.4 µM (active) | 
42 | Fc1ccc(COc2ccc(-c3nnco3)cc2)cc1 |  | 12.8
43 | Fc1ccc(-c2ccc(NCCN3CCOCC3)nn2)cc1 |  | 19.2
44 | CC(=O)OC1C([N+]2(C)CCCCC2)C[C@H]2C3CC[C@H]4C[C@H](OC(C)=O)C([N+]5(C)CCCCC5)CC4(C)C3CCC12C (stereo not given in full) |  | 11.5
45 | O=C(Cc1ccccc1Cl)N1CCOCC1 |  | 17
46 | Cc1noc(NS(=O)(=O)c2ccc(NC(=O)c3oc4ccc(F)cc4c3C)cc2)c1C |  | 14.6
47 | CCCCN(CC)C(=O)C1CCCN(S(=O)(=O)c2cccc3nsnc23)C1 (stereo not given) |  | 17.1
48 | COCCOC(=O)C1=C(C)NC(=O)NC1c1cc2c(cc1Br)OCO2 (stereo not given) |  | 10.6

Row | Compound | Potency | largest response in the series, negative = inhibition [%]
49 | COc1ccc(/C=N/Nc2ccccc2C(=O)O)cc1 |  | 11.5
50 | CC(C)c1ccc(NC(=O)[C@@H](NC(=O)N2CC(=O)Nc3ccccc32)C(C)C)cc1 |  | 4.22
51 | COc1cc(NS(=O)(=O)c2ccc(NC(=S)NC(=O)c3ccc(Br)cc3)cc2)ncn1 |  | 1.72
52 | COc1ccc2[nH]c(=O)c(C3c4cc(OC)c(OC)cc4CCN3C(=O)c3ccco3)cc2c1 (stereo not given) |  | -2.97
53 | CCN(CC)/[N+]([O-])=N/Oc1cc(O/[N+]([O-])=N/N2CCCC2CO)c([N+](=O)[O-])cc1[N+](=O)[O-] (stereo not given) |  | -6.67
54 | O=C(Nc1cccc(-c2cccc(Cl)c2)c1)C1CCN(C2CCC2)CC1 |  | -24.2
55 | Cc1nc2ccccc2n1CC(O)c1ccccc1 (stereo not given) |  | 2.21
56 | Cc1ccc(Cn2cc(C(=O)NN)c(=O)c3ccc(F)cc32)cc1 |  | 10.7
57 | O=C(CN1CCOCC1)Nc1cc(Cl)ccc1Cl |  | 2.24
58 | O=C1CSC(=S)N1/N=C/c1ccc(O)c([N+](=O)[O-])c1 | 39.8 µM (active) | 
59 | COc1ccc(C(C)NC(=O)C23CC4CC(CC(C4)C2)C3)cc1 (stereo not given) |  | 5.95
60 | O=C(/C=C/c1ccc2c(c1)OCCO2)c1ccc(O)cc1 |  | -4.02
61 | CC(C)N1CCc2c(sc(NC(=O)Cc3ccccc3)c2C#N)C1 |  | 11.3
62 | Cc1nc(NC(=O)c2ccc3c(c2)OCCO3)ccc1Br |  | -0.776
63 | N=c1c2c3c(sc2ncn1N)CCCC3 |  | 13.2
64 | Cc1ccc(-c2ccc(=O)n(Cc3ccc(F)cc3Cl)n2)cc1 |  | -21.9
65 | CC(=O)Nc1ccc(S(=O)(=O)N2CCC(NC(=O)c3ccccc3)CC2)cc1 |  | 22.8
66 | O=C(Nc1cccc(F)c1)[C@@H]1CCCN1 |  | 1.19
67 | CCOC(=O)C1=C(c2ccccc2)NC(=O)NC1c1cc(OCC)c(O)c([N+](=O)[O-])c1 (stereo not given) |  | 10.9
68 | S=c1[nH]nc2c3c4c(sc3ncn12)CCCC4 | 56.2 µM (active) | 
69 | O=C1Nc2cc(C(=O)N3CCN(c4ccc(F)cc4)CC3)ccc2NC1CSCc1cccc(F)c1 (stereo not given) | 44.7 µM (active) | 
70 | COc1ccc(-n2c(-c3ccc(OC)c(OC)c3)n[nH]c2=S)cc1 |  | -14.3
71 | Cc1ccc(C(=O)Nc2cccc3ncccc23)cc1[N+](=O)[O-] |  | 9.98
72 | COC(=O)c1cccc(N2C(=O)C3C4C=CC(CC4)C3C2=O)c1 (stereo not given) |  | 11.5

Row | Compound | Potency | largest response in the series, negative = inhibition [%]
73 | CCCn1nc(NC(=O)C(C)C)c2cc3cc(OC)ccc3nc21 |  | 4.66
74 | COc1ccc(N2C(=O)CC(Sc3n[nH]c(-c4ccc(C)cc4)n3)C2=O)cc1 (stereo not given) | 25.1 µM (active) | 
75 | COC(=O)C(CC(C)C)NS(=O)(=O)c1cc(Br)ccc1Br (stereo not given) |  | 6.49
76 | Fc1ccccc1COc1ccccc1CNCc1ccncc1 |  | -8.76
77 | C/C(CC(=O)NC(C)c1ccccc1)=N\NC(N)=S (stereo not given) | 79.4 µM (active) | 
78 | C=CCOC(=O)C(C(C)=O)C(NC(=O)OC)c1ccccc1 (stereo not given) |  | 17.2
79 | CN(C)S(=O)(=O)N1CCC(Oc2cccc(C(=O)NCCCC3CCCC3)c2)CC1 |  | -2.01
80 | NS(=O)(=O)c1ccc(NC(=S)NC(=O)c2cccc(Br)c2)cc1 |  | -13.6
81 | COc1ccccc1NC(=O)[C@H](COCc1ccccc1)NC(=O)OC(C)(C)C |  | 14.9
82 | CN(C)/C=C1\C=C(c2ccccc2)OC1=O | 20 µM (active) | 
83 | CC(NC(=O)CSc1nc2c(cc1C#N)CN(C)CC2)c1ccccc1 (stereo not given) | 56.2 µM (active) | 
84 | COC(=O)c1ccc(OC(=O)c2cnccn2)cc1 |  | -8.15
85 | Cc1ccccc1-c1nc(N(C)Cc2ccco2)c2ccccc2n1 |  | -22.5
86 | CCC(C)c1ccc(NC(=S)N2CCCC2)cc1 (stereo not given) |  | 7.33
87 | Cc1ccc(N2C(=O)CC(Nc3cccc4ccccc34)C2=O)cc1 (stereo not given) |  | 3.72
88 | Cc1c(Cl)c([N+](=O)[O-])nn1CC(=O)NCCCN1CCOCC1 |  | 1.31
89 | O=C(CSc1nnc(-c2cccnc2)n1Cc1ccco1)c1ccc(Cl)c(Cl)c1 | 28.2 µM (active) | 
90 | CCCCOC(=O)Cn1c(=O)n(CC(=O)OCCCC)c2cc(C)ccc21 |  | 7.32
91 | O=S(=O)(c1ccccc1)c1nc(-c2ccccc2)oc1NCCCN1CCOCC1 |  | 11.1
92 | O=C1C=C(c2ccc(Cl)cc2)C(=O)N1Nc1ccccc1 | 10 µM (active) | 
93 | Cc1cc(NC(=O)CCN2CCN(Cc3ccccc3)CC2)ccc1Br |  | -5.6
94 | Cc1ccc2sc(N(CCN(C)C)C(=O)/C=C/c3cccs3)nc2c1C |  | 4.98
95 | O=C(Cc1c(Cl)cccc1Cl)NC1CC1 |  | 11.4
